Results with a measured potency or affinity are listed apart. Inconclusive results are not listed. Active and inactive are the calls of the source.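 How the source made its calls: active means compound whose half-maximal dose for viability loss stays within twice the top tested dose at all three treatment times; inconclusive means treatment times disagree in their calls; inactive means inactive at every treatment time.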
Assay: cytotoxicity in SNB-19 CNS tumor cells – cell-based, Alamar Blue fluorescence, 8/24/48 h, dry powder, HRAS target identification, dose response (AID 720600)
Settings: SNB-19 viability, 8-48 h; series mostly up to 35 µM

SMILES | outcome
Cc1onc(C(=O)N2CCN(C(c3ccncc3)c3ccncc3)CC2)c1[N+](=O)[O-] | inactive
CCC(=O)N(c1ccc(OC)c(Cl)c1)C(C(=O)NCCc1ccccc1)c1cccs1 (configuration not stated) | inactive
